Measurements taken from PubChem BioAssay (NCATS).
Several values for one entry are separate records, joined by “and”; a condition that tells them apart may be missing. Identical values can stand only once. Records with an inconclusive call do not appear. The source holds several records for some structures; these can differ, active in one and inactive in another. Activity calls are given as the source filed them. Unless noted, calls come from the whole dose curve.

Experiments:
[1] = AP1 Signaling Pathway (AID 357; active = well fitted curve in either direction with a large enough effect, not every such curve was filed as active;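 note: ME-180 reporter cells stimulated with EGF at its EC50 level; % is set by controls: 0 for no effect and ±100 for the full control effect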); conditions: ME-180 AP-1-bla reporter, EGF-induced, beta-lactamase ratio, 5 h; series mostly up to 17.2 µM
In short: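 Titration-series screen for positive or negative modulators of EC50 EGF-induced signaling in ME-180 cells carrying an AP-1-driven beta-lactamase reporter. After 5 hours at 37 degrees Celsius, CCF4 460nm/530nm emission ratio gave %Activity; AC50 values derived.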

[2] = NFAT Signaling Pathway (AID 444; active = well fitted curve in either direction with a large enough effect, not every such curve was filed as active;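 note: carbachol stimulus at about its EC50 of 1 µM final; % is set by controls: 0 for no effect and ±100 for the full control effect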); conditions: Jurkat NFAT-bla M1, carbachol, beta-lactamase ratio, 5 h
In short: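 Jurkat cells carrying an NFAT-driven β-lactamase reporter and co-transfected muscarinic M1 receptor were treated with compound plus carbachol (1 uM final, an EC50 level) for 5 h at 37 °C. CCF4 loading followed for 1 h at RT; 460/530 nm ratio gave %activity.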

[3] = Stat Signaling Pathway (AID 446; active = well fitted curve in either direction with a large enough effect, not every such curve was filed as active;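 note: ME-180 cervical cancer cells given 40 pM IL-6 alongside compound; SIE-controlled beta-lactamase reporter measured as 460/530 nm FRET emission ratio; % is set by controls: 0 for no effect and ±100 for the full control effect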); conditions: ME-180 (cervical carcinoma) SIE beta-lactamase reporter, IL-6 stimulated, 5 h; series mostly up to 17.2 µM
In short: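 Normalization used AC90 stimulation (300 pM IL-6) and AC90 inhibition (125 nM pan-JAK inhibitor at 40 pM IL-6). The underlying signal is SIE-driven beta-lactamase in ME-180 cells after 5 h IL-6 exposure with compound.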

[4] = Cell Viability - BJ (AID 421); conditions: BJ fibroblast viability, qHTS;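 note: potency is the fitted concentration of half-maximal effect; cells exposed to compound for 40 hours at 37 °C before readout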
In short: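 Normal human BJ foreskin fibroblasts, 1500/well in complete medium, treated 40 hr at 37 °C. Cellular ATP by CellTiter-Glo luminescence; normalized to DMSO and 100 uM tamoxifen, AC50 from Hill fit.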

[5] = Cell Viability - Jurkat (AID 426;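 active = dose-dependent loss of cell ATP signal giving a full or clear fitted curve, ranked by lower potency value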; note: potency is the fitted concentration of half-maximal effect); conditions: qHTS
In short: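 Luminescent ATP read-out (CellTiter-Glo, 20 min at room temperature) after 40 hr compound exposure at 37 °C of Jurkat E6-1 cells, 5000/well. Decreased ATP taken as cytotoxicity; AC50 from standard Hill equation.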

[6] = Cell Viability - Hek293 (AID 427;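 active = compounds whose dose-response curve shows a full or clear partial loss of cell viability, called from curve shape rather than a numeric limit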;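 note: potency is the fitted concentration of half-maximal effect; cells exposed to compound for 40 hours at 37 °C before reading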); conditions: qHTS
In short: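 HEK293 cells in complete medium were exposed to compound for 40 hr at 37 °C, then cellular ATP was read by CellTiter-Glo luminescence. Data were normalized to DMSO (basal) and 100 uM tamoxifen (100% inhibition), and AC50 came from Hill fits.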

[7] = Cell Viability - HepG2 (AID 433); conditions: qHTS;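 note: potency is the fitted concentration of half-maximal effect; potency for ATP loss meaning cytotoxicity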
In short: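 HepG2 cells, 1500 per well, treated 40 hr at 37 °C in complete medium; viability from intracellular ATP by CellTiter-Glo luminescence. Normalized to DMSO and 100 uM tamoxifen; AC50 from Hill fit of qHTS concentration-response.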

[8] = Cell Viability - MRC5 (AID 434); conditions: MRC5 lung fibroblast viability, qHTS;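 note: potency is the fitted concentration of half-maximal effect; potency reflects cytotoxicity seen as loss of intracellular ATP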
In short: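 Decrease in intracellular ATP, quantified by luciferase light output, reflects compound toxicity toward MRC5 cells exposed for 40 hr in complete culture medium. Concentration-response curves, scaled between DMSO and 100 uM tamoxifen, gave AC50 values.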

[9] = Cell Viability - SK-N-SH (AID 435); conditions: SK-N-SH neuroblastoma cell viability qHTS;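 note: potency is the fitted concentration of half-maximal effect; compound exposure lasted 40 h at 37 °C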
In short: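 SK-N-SH neuroblastoma cells (1500/well) treated 40 h at 37 °C in complete medium; viability read as cellular ATP by CellTiter-Glo luminescence. Normalized to DMSO and 100 uM tamoxifen; AC50 from Hill fits of qHTS concentration-response.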

[10] = target: Cytochrome P450 1A2 (Homo sapiens) (UniProt P05177); test: p450-cyp1a2 (AID 410); conditions: recombinant CYP1A2, luciferin-ME demethylation, luminescence; series mostly up to 57 µM; note: potency is the fitted concentration of half-maximal effect;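 for activity change, negative = inhibition: -100% = full effect of reference inhibitor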
In short: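 20nM CYP1A2, 100uM Luciferin-ME (=Km), 100mM KPO4; cpd 10 min RT; +NADPH regen, 60 min RT; stop/detect 20 min; luminescence. Normalized to furafylline 57 uM = full inhibition.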

Sequence of Cytochrome P450 1A2 (Homo sapiens) (P05177 whole entry, looked up): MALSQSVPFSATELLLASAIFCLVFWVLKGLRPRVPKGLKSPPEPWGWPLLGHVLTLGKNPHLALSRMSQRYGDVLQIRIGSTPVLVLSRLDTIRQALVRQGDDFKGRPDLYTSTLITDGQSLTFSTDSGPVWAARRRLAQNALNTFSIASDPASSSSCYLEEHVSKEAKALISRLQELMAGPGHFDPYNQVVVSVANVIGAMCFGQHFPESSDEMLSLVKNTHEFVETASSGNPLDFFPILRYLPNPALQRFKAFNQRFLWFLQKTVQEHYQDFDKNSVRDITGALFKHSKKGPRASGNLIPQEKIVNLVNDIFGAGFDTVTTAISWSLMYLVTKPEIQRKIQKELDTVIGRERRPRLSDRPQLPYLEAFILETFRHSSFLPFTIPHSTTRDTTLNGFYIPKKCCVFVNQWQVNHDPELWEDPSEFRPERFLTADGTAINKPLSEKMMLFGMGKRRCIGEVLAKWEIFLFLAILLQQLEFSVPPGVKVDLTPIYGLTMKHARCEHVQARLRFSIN

C[N+]1(C)[C@@H]2CC(OC(=O)[C@H](CO)c3ccccc3)C[C@H]1[C@@H]1O[C@@H]12 (stereo not given in full)
active: activity change, negative = inhibition ([2]; at 17.2 µM (top of the series)) -68.4%
inactive: outcome [1] | outcome [3]

C[C@]1(O)CC[C@H]2[C@@H]3CCC4=CC(=O)CC[C@]4(C)[C@@]3(F)[C@@H](O)C[C@@]21C
inactive: Potency [4] > 92 µM | Potency [5] > 92 µM | Potency [6] > 92 µM | Potency [7] > 92 µM | Potency [8] > 92 µM | Potency [9] > 92 µM

Cc1ncsc1CCCl
active: Potency [10] 31.6 µM

O=C(CCCN1CCC2(CC1)C(=O)NCN2c1ccccc1)c1ccc(F)cc1
inactive: outcome [1] | activity change, negative = inhibition ([2]; at 17.2 µM (top of the series)) -4.55% | activity change, negative = inhibition ([2]; at 38 µM (top of the series)) 10.5%
inactive and 25.1 µM (active): Potency [10]

C[C@]12CCC(=O)C=C1CC[C@@H]1[C@@H]2CC[C@@]2(C)[C@H]1CC[C@]2(C)O
inactive: Potency [4] > 92 µM | Potency [7] > 92 µM | Potency [8] > 92 µM

COP(=S)(OC)Oc1ccc(SC)c(C)c1
inactive: Potency [4] > 92 µM | Potency [5] > 92 µM | Potency [6] > 92 µM | Potency [7] > 92 µM | Potency [8] > 92 µM | Potency [9] > 92 µM

Nc1ccccc1C(=O)O
inactive: Potency [4] > 92 µM | Potency [5] > 92 µM | Potency [6] > 92 µM | Potency [7] > 92 µM | Potency [8] > 92 µM | Potency [9] > 92 µM

Nc1ccccc1
inactive: Potency [4] > 92 µM | Potency [5] > 92 µM | Potency [6] > 92 µM | Potency [7] > 92 µM | Potency [8] > 92 µM | Potency [9] > 92 µM

CCC1(CC)C(=O)C=CNC1=O
inactive: outcome [1] | Potency [10] | activity change, negative = inhibition ([2]; at 17.2 µM (top of the series)) -4.7% | outcome [3]

C#C[C@]1(O)CC[C@H]2[C@@H]3CCC4=CC(=O)CC[C@]4(C)[C@H]3CC[C@@]21C
inactive: outcome [1] | activity change, negative = inhibition ([2]; at 17.2 µM (top of the series)) 2.09% | outcome [3]

O=C(O)CCCc1ccc(N(CCCl)CCCl)cc1
active: Potency [5] 22.8 µM | Potency [6] 18.6 µM
inactive: outcome [1] | Potency [10] | Potency [7] > 92 µM | activity change, negative = inhibition ([2]; at 17.2 µM (top of the series)) -26.3% | activity change, negative = inhibition ([2]; at 38 µM (top of the series)) -2.19% | outcome [3]

O=P1(N(CCCl)CCCl)NCCCO1 (stereo not given)
inactive: outcome [1] | Potency [10] | Potency [4] > 92 µM | Potency [5] > 92 µM | Potency [6] > 92 µM | Potency [7] > 92 µM | Potency [8] > 92 µM | Potency [9] > 92 µM | activity change, negative = inhibition ([2]; at 38 µM (top of the series)) 4.3%

COc1c2c(cc3c1OCO3)CCN(C)C2
active: Potency [10] 2 µM
inactive: outcome [1] | activity change, negative = inhibition ([2]; at 17.2 µM (top of the series)) -27% | outcome [3]

CCCCC/C=C\C/C=C\C/C=C\C/C=C\CCCC(=O)NCC(=O)O
inactive: outcome [1] | Potency [10] | activity change, negative = inhibition ([2]; at 38 µM (top of the series)) -2.7%

CC(NC(C)(C)C)C(=O)c1cccc(Cl)c1 (stereo not given)
inactive: outcome [1] | activity change, negative = inhibition ([2]; at 17.2 µM (top of the series)) -27.5% | outcome [3]

CN1C[C@H](C(=O)N[C@]2(C)O[C@@]3(O)[C@@H]4CCCN4C(=O)[C@H](Cc4ccccc4)N3C2=O)C=C2c3cccc4[nH]cc(c34)C[C@H]21
inactive: Potency [4] > 92 µM | Potency [7] > 92 µM | Potency [8] > 92 µM | Potency [9] > 92 µM
active: Potency [5] 56.2 µM

Oc1ccc(Cl)cc1
inactive: Potency [4] > 92 µM | Potency [5] > 92 µM | Potency [6] > 92 µM | Potency [7] > 92 µM | Potency [8] > 92 µM | Potency [9] > 92 µM

COC(=O)C(c1ccccc1)C1CCCCN1 (stereo not given)
inactive: Potency [4] > 92 µM | Potency [5] > 92 µM | Potency [6] > 92 µM | Potency [7] > 92 µM | Potency [8] > 92 µM | Potency [9] > 92 µM

Clc1ccc(C(c2ccc(Cl)cc2)C(Cl)(Cl)Cl)cc1
inactive: Potency [4] > 92 µM | Potency [7] > 92 µM | Potency [8] > 92 µM

CC(C)N(CCC(C(N)=O)(c1ccccc1)c1ccccn1)C(C)C (stereo not given)
inactive: outcome [1] | outcome [3]

CNC(C)(C)Cc1ccccc1
inactive: outcome [1] | Potency [10] | activity change, negative = inhibition ([2]; at 17.2 µM (top of the series)) -3.4% | outcome [3]

O=c1oc2ccccc2c(O)c1Cc1c(O)c2ccccc2oc1=O
active: Potency [10] 12.6 µM
inactive: activity change, negative = inhibition ([2]; at 17.2 µM (top of the series)) -5.31%

CCC(C)(C)c1ccc(O)cc1
inactive: Potency [4] > 92 µM | Potency [5] > 92 µM | Potency [6] > 92 µM | Potency [7] > 92 µM | Potency [8] > 92 µM | Potency [9] > 92 µM

CCCC(C)(COC(N)=O)COC(N)=O
inactive: Potency [4] > 92 µM | Potency [5] > 92 µM | Potency [6] > 92 µM | Potency [7] > 92 µM | Potency [8] > 92 µM | Potency [9] > 92 µM

O=c1[nH]oc2c1CCNC2
inactive: outcome [1] | Potency [10] | activity change, negative = inhibition ([2]; at 17.2 µM (top of the series)) -9.07% | activity change, negative = inhibition ([2]; at 38 µM (top of the series)) 9.6% | outcome [3]

COc1ccc2c(c1)C13CCCC[C@@H]1C(C2)N(C)CC3 (stereo not given in full)
inactive: outcome [1] | activity change, negative = inhibition ([2]; at 17.2 µM (top of the series)) -1.88% | outcome [3]

CCOC(=O)CC(SP(=S)(OC)OC)C(=O)OCC (stereo not given)
inactive: Potency [4] > 92 µM | Potency [5] > 92 µM | Potency [6] > 92 µM | Potency [7] > 92 µM | Potency [8] > 92 µM

COc1cc(OC)c(OC)cc1C=O
inactive: Potency [4] > 92 µM | Potency [5] > 92 µM | Potency [6] > 92 µM | Potency [7] > 92 µM | Potency [8] > 92 µM | Potency [9] > 92 µM

CC(C)NC(C)C
inactive: Potency [4] > 92 µM | Potency [5] > 92 µM | Potency [6] > 92 µM | Potency [7] > 92 µM | Potency [8] > 92 µM | Potency [9] > 92 µM

C[C@]12CCC(=O)C=C1CC[C@@H]1[C@@H]2CC[C@]2(C)C(=O)CC[C@@H]12
active: Potency [6] 36.7 µM
inactive: outcome [1] | Potency [4] > 92 µM | Potency [5] > 92 µM | Potency [7] > 92 µM | Potency [8] > 92 µM | Potency [9] > 92 µM | activity change, negative = inhibition ([2]; at 17.2 µM (top of the series)) 7.44% | outcome [3]

[N-]=[N+]=CC(=O)OC[C@H](N)C(=O)O
inactive: outcome [1] | activity change, negative = inhibition ([2]; at 17.2 µM (top of the series)) -1.72% | outcome [3]

NCCc1ccc(O)cc1
inactive: outcome [1] | Potency [10] | Potency [4] > 92 µM | Potency [5] > 92 µM | Potency [6] > 92 µM | Potency [7] > 92 µM | Potency [8] > 92 µM | Potency [9] > 92 µM | activity change, negative = inhibition ([2]; at 38 µM (top of the series)) 5.43%

CC(C)c1cccc(C(C)C)c1O
inactive: outcome [1] | Potency [4] > 92 µM | Potency [5] > 92 µM | Potency [6] > 92 µM | Potency [7] > 92 µM | Potency [8] > 92 µM | Potency [9] > 92 µM | activity change, negative = inhibition ([2]; at 17.2 µM (top of the series)) -3.69% | activity change, negative = inhibition ([2]; at 38 µM (top of the series)) 7.25% | outcome [3]
